{
  "source": "PubChem BioAssay AID463117",
  "about": "(University of Pittsburgh Molecular Library Screening Center, 2010)",
  "note": "The other results are listed elsewhere or left out. A number with no mark means an inactive call. Activity calls are given as the source filed them.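 How the source made its calls: active means mean protection from necroptosis of at least 50% over duplicate tests; inactive means mean protection below 50%.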",
  "data": [
    {"experiment": "rescue of L929 cells from caspase-blocker death – duplicate runs, confirmation (AID 463117);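 further: 0% = cells with zVAD alone and 100% = vehicle cells without zVAD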", "conditions": "L929 zVAD-induced necroptosis rescue, ATP luminescence, 24 h; at 10 µM; stronger effect = higher value", "values": [
      {"smiles": "CC(=O)Nc1cccc(-c2cnc3ccccc3n2)c1", "activation (protection from necroptosis)": "1.04%"},
      {"smiles": "C[C@@H]1C[C@@H]2O[C@H]2/C=C\\C=C\\C(=O)Cc2c(Cl)c(O)cc(O)c2C(=O)O1", "activation (protection from necroptosis)": "76.5% (active)"},
      {"smiles": "CCOC(=O)N1CCN(C(=O)CNC(=O)Cc2ccc(Cl)cc2)CC1", "activation (protection from necroptosis)": "34.3%"},
      {"smiles": "CC1CCCC(C)N1CCCNC(=O)c1cc2c(=O)n(C)c3ccccc3c2n1C", "note": "(stereo not given)", "activation (protection from necroptosis)": "37.3%"},
      {"smiles": "CCN(CC)S(=O)(=O)c1ccc(NC(=O)c2cccnc2Cl)c(NC(=O)c2cccnc2Cl)c1", "activation (protection from necroptosis)": "2.93%"},
      {"smiles": "COc1ccc(-c2csc(Nc3ccc(O)cc3)n2)cc1", "activation (protection from necroptosis)": "30.2%"},
      {"smiles": "COc1ccc(-n2cnc3cc(NCc4ccco4)ccc32)cc1", "activation (protection from necroptosis)": "52.9% (active)"},
      {"smiles": "Oc1ccc(/C=N/Nc2ccc(C(F)(F)F)cn2)cc1O", "activation (protection from necroptosis)": "83.8% (active)"},
      {"smiles": "CC(=O)c1ccc(S(=O)(=O)N2CCN(C(=O)/C=C/c3ccc4ccccc4n3)CC2)cc1", "activation (protection from necroptosis)": "2.81%"},
      {"smiles": "OCCCNc1nccc(-c2cc(Nc3cccc(Cl)c3)ncn2)n1", "activation (protection from necroptosis)": "102% (active)"},
      {"smiles": "COc1cc(N=Cc2c(O)[nH]c3ccccc23)cc(OC)c1OC", "activation (protection from necroptosis)": "72.9% (active)"},
      {"smiles": "Cc1ccccc1NC(=O)CSC1=NCCN1", "activation (protection from necroptosis)": "7.19%"},
      {"smiles": "Cc1ccc(Nc2ccccc2N)cc1", "activation (protection from necroptosis)": "5.52%"},
      {"smiles": "O=C(COc1cccc(-n2cnnn2)c1)NCCC1=CCCCC1", "activation (protection from necroptosis)": "36.6%"},
      {"smiles": "Cc1cc(-n2cnc(-c3cn(C)nc3C)n2)no1", "activation (protection from necroptosis)": "27.6%"},
      {"smiles": "Cc1csc(NC(=O)NC2(C(F)(F)F)Oc3ccccc3O2)n1", "activation (protection from necroptosis)": "1.61%"},
      {"smiles": "COc1ccc(-n2cnc3cc(C(=O)NC4CCCC4)ccc32)cc1", "activation (protection from necroptosis)": "62% (active)"},
      {"smiles": "Cc1ccc(NC(=O)NC2CCCCC2)cc1S(=O)(=O)N1CCOCC1", "activation (protection from necroptosis)": "2.38%"},
      {"smiles": "O=C(CSc1ccc([N+](=O)[O-])cn1)Nc1ccc(N2CCOCC2)c(Cl)c1", "activation (protection from necroptosis)": "3.3%"},
      {"smiles": "Cc1cc(NC(=O)c2cnn3cccnc23)n(-c2ccccc2)n1", "activation (protection from necroptosis)": "21.5%"},
      {"smiles": "CC(=O)c1cc(C#N)c(SCC(=O)Nc2nccs2)nc1C", "activation (protection from necroptosis)": "0.793%"},
      {"smiles": "COc1ccc(N=Cc2c(O)[nH]c3ccccc23)cc1OC", "activation (protection from necroptosis)": "76% (active)"},
      {"smiles": "Cc1cccc(NC(=O)Nc2ccc3c(c2)OCO3)n1", "activation (protection from necroptosis)": "-0.556%"},
      {"smiles": "Cc1[nH]c(=O)c(C(=O)/C=C/c2ccccc2)c2c1CCCC2", "activation (protection from necroptosis)": "1.29%"},
      {"smiles": "COc1ccc(Nc2ncc(F)c(N3CCOCC3)n2)cc1", "activation (protection from necroptosis)": "1.91%"},
      {"smiles": "CC(=O)Nc1ccc(NC(=S)NC(=O)/C=C/c2ccccc2)cc1", "activation (protection from necroptosis)": "-0.0785%"},
      {"smiles": "CCn1c(SCC(=O)Nc2nc3ccc(OC)cc3s2)nnc1-c1ccoc1C", "activation (protection from necroptosis)": "1.15%"},
      {"smiles": "COc1ccc2nc(NC(=O)NC3CCCCC3)sc2c1", "activation (protection from necroptosis)": "37.5%"},
      {"smiles": "Cc1ccc(NC(=O)COc2ccc(-n3ccnc3)cc2)cc1Cl", "activation (protection from necroptosis)": "62.3% (active)"},
      {"smiles": "Cn1ccc(NC(=O)Nc2ccc(Cl)cc2)n1", "activation (protection from necroptosis)": "28.3%"},
      {"smiles": "CC1CCCCC1NC(=O)/C(C#N)=C/C=C/c1ccccc1[N+](=O)[O-]", "note": "(stereo not given)", "activation (protection from necroptosis)": "4.07%"},
      {"smiles": "Oc1ccc(-c2onc3ccc(Cl)cc23)cc1", "activation (protection from necroptosis)": "11.4%"},
      {"smiles": "COc1cc(/C=N/Nc2nc3ccccc3s2)ccc1O", "activation (protection from necroptosis)": "75.3% (active)"},
      {"smiles": "CCn1c(SCCC(C)C)nnc1-c1c[nH]c2ccccc12", "activation (protection from necroptosis)": "2.15%"},
      {"smiles": "CCOc1ccc(C(=O)Nc2nccs2)cc1[N+](=O)[O-]", "activation (protection from necroptosis)": "1.6%"}
    ]}
  ]
}
